Among the data in PubChem BioAssay AID1645856 (Buhrlage Lab, Dana-Farber Cancer Institute and Novartis …, 2021) are inhibition values, retold here.

SMILES strings stand for the structures. Screen size: about 47,000 compounds; about 510 (1.1%) were called active. The sample holds actives, similar compounds and a random draw of the others, so the mix is not that of the screen. No stated cut-off is given here; in the data, active means inhibition above about 30%; inactive means the rest.

The inhibition is the drop in the measured response relative to a control, in per cent.

The target of this assay is Ubiquitin carboxyl-terminal hydrolase 10 (Homo sapiens) (UniProt Q14694). Description: blocks human USP10 ubiquitin-rhodamine cleavage (AID 1645856). To be noted: purified USP10, Ub-rhodamine fluorescence, 60 min; at 20 µM; active compounds read high.
Chain of Ubiquitin carboxyl-terminal hydrolase 10 (Homo sapiens) (Q14694 whole entry, looked up): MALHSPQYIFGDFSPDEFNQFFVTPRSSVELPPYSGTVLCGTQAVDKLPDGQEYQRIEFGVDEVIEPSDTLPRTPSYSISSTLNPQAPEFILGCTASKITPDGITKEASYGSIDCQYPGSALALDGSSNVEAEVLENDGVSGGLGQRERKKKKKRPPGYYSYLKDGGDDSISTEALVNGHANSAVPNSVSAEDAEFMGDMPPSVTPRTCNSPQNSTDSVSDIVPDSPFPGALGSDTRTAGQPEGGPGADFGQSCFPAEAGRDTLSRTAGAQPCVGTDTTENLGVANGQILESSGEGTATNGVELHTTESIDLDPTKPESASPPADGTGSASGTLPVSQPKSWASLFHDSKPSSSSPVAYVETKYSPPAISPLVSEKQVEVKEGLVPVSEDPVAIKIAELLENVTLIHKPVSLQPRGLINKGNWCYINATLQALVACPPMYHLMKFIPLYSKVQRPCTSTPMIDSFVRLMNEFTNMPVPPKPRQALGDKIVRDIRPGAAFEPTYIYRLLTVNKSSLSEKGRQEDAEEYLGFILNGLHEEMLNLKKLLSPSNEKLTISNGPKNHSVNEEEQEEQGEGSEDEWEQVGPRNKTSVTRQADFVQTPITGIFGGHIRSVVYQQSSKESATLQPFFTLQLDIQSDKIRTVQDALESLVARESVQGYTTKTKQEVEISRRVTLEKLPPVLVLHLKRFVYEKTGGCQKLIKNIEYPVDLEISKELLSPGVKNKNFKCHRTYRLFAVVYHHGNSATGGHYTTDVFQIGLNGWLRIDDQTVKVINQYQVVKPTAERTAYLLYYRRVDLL
For the compound `Cc1ccc(CNC(=O)CC(c2ccccc2)c2ccccc2)cc1`, the inhibition was 9.59% (inactive).

As for `O=C(NCCc1ccccc1)c1ccc2c(=O)n(Cc3ccco3)c(=O)n(Cc3cccc([N+](=O)[O-])c3)c2c1`, the inhibition was 73.1% (active). With `COCCNC(=O)c1cccc(C2CCCN(C(=O)Nc3ccccc3)C2)c1` (configuration not stated) the figure was 6.54% (inactive); with `N#Cc1ccccc1OCC(=O)Nc1ccc(-c2cn3ccsc3n2)cc1`, -4.52% (inactive); with `Cc1ccc(CNC(=O)CCCn2c(=O)c3sccc3n(CC(=O)OCc3ccccc3)c2=O)cc1`, 53.7% (active). Take `Cc1cc(-c2ccccc2C(=O)O)nc(C2CCCNC2)n1` (configuration not stated): the inhibition was 1.65% (inactive). To `Cc1c(-c2nn3c(-c4ccco4)nnc3s2)cccc1[N+](=O)[O-]` belongs 50.9% (active). As to `O=C(NCc1ccc2c(c1)OCO2)c1cn(-c2cccc(Cl)c2)nn1`, the inhibition is 28.3% (inactive). With `Cc1ccc(S(=O)(=O)N2CCCC(c3nc(-c4ccc(=O)[nH]c4)no3)C2)cc1` (configuration not stated) the figure was 0.0273% (inactive); with `COc1cc(-c2nc(CC(=O)NCCc3c[nH]c4ccc(F)cc34)cs2)cc(OC)c1OC`, -1.95% (inactive); with `COc1ccc(-c2cc(C(=O)Nc3ncc(C)s3)c3ccccc3n2)cc1OC`, -3.26% (inactive). As to `Cc1ccc(N2CC(C(=O)N3CCC(C(=O)Nc4ccc(F)cc4F)CC3)CC2=O)cc1` (configuration not stated), the inhibition is -5.34% (inactive). With `O=C(c1ccccc1)c1ccc(NC2CCCc3ccccc32)c([N+](=O)[O-])c1` (configuration not stated) the figure was -3.29% (inactive); with `CCN1C(=O)[C@H]2CN(C(C)=O)C[C@H]2C12CCN(C(=O)NCCc1ccc(OC)cc1)CC2`, 0.803% (inactive); with `Cc1ccc(CC(=O)N2CCCC(c3ccncn3)C2)s1` (configuration not stated), -2.71% (inactive). For the compound `CCN1CCN(Cc2nc(-c3ccc(N4CCCCC4)nc3)no2)CC1`, the inhibition is 0.502% (inactive). Consider `Cc1nccc(N2CCCC2c2cnc(-c3ncc[nH]3)cn2)n1` (configuration not stated), for which the inhibition was -5.73% (inactive). To `Cc1nc2c(c(C)c1CCC(=O)Nc1ccccc1F)c(=O)n(C)c(=O)n2C` belongs 32.5% (active); to `COc1ccc(C2CC(=O)c3cnc(NCC4CCCO4)nc3C2)cc1` (configuration not stated), -0.196% (inactive).

Regarding `COc1cccc(CCN2CCOc3nc4c(C)cccc4cc3C2)c1OC`, the inhibition was 1.85% (inactive). To `Cc1nn(-c2cccc(Cl)c2)c2c1C(C(=O)c1ccc3c(c1)OCCO3)CC(=O)N2` (configuration not stated) belongs -1.54% (inactive).

For `O=C(c1ncccn1)N1CCCCC1c1ncc(Cc2cccc(F)c2)o1` (configuration not stated), the inhibition is 0.0694% (inactive). For the compound `Cc1ccc(S(=O)(=O)N2CCCC2C(=O)N2CCN(c3cccc(Cl)c3)CC2)cc1` (configuration not stated), the inhibition is 1.5% (inactive).

On to `COc1cc(Cl)c(C)cc1Nc1ncnc2sccc12`, for which the inhibition was -4.4% (inactive). For `Oc1cccc2nc3c(O)cccc3nc12`, the inhibition was 41.5% (active). Turning to `NC(=O)CCC(=O)N[C@H]1C[C@H]2CN(Cc3ccccc3)c3ccccc3CN2C1`, the inhibition is -7.81% (inactive).

For the compound `Cn1c(SCC(N)=O)nnc1-c1cc2ccccc2o1`, the inhibition is -1.83% (inactive).

Turning to `CC(C)n1c(C2CCN(C(=O)Nc3ccc4c(c3)CCC4)C2)nc2ccncc21` (configuration not stated), the inhibition was 2.17% (inactive). With `CC(CN1CCOCC1)OC(=O)c1ccc(C(C)(C)C)cc1` (configuration not stated) the figure was 0.0972% (inactive). As for `O=C(COC(=O)c1ccc(F)cc1)NC1CCCc2ccccc21` (configuration not stated), the inhibition is -2.88% (inactive).

`COc1ccc(CCNC(=O)CCCn2c(=O)c3ccccc3n(CC(=O)OCc3ccccc3)c2=O)cc1OC`: the inhibition is 12.7% (inactive). Take `O=C(c1ccc(N2CCCCC2)nn1)N(Cc1ccccc1)c1ccccn1`: the inhibition was -1.8% (inactive). For the compound `C=C1CCC2[C@](C)(CCC[C@]2(C)C(=O)OC)[C@H]1CCc1ccoc1CNCC(=O)O` (some centres not stated), the inhibition was 3.42% (inactive). As to `CCCc1nc(-c2c(C)cc(C)nc2NC(=O)C2CCCCC2)no1`, the inhibition is -4.35% (inactive). To `COc1cnc(CSc2ccccc2)cc1OCC(=O)Nc1ccc2c(c1)OCO2` belongs 0.813% (inactive); to `COc1ccc(OC)c(NC(=O)CN2CCc3ccccc32)c1`, 0.258% (inactive). As to `O=C(Oc1ccc(Oc2ccccc2)cc1)c1ccc([N+](=O)[O-])cc1`, the inhibition is 7.41% (inactive).

On to `CNC(=O)N1C[C@H]2C[C@H](C(=O)Nc3ccc4c(c3)OCO4)[C@@H](C1)O2`, for which the inhibition is -1.52% (inactive). Regarding `COc1cccc(NC(=O)COC(=O)c2ccc(OC)c(S(=O)(=O)Nc3cc(Cl)c(OC)cc3OC)c2)c1`, the inhibition is 0.441% (inactive). In the case of `CCOc1cccc(C2CC(=O)Nc3c2c(C)nn3-c2nncc(-c3ccc(F)cc3)n2)c1` (configuration not stated), the inhibition is 4.17% (inactive). For `Cc1cc(F)ccc1NC(=O)c1cc(C2CC2)n2nccc2n1`, the inhibition is -3.56% (inactive). To `COc1ccc(C(O)Cc2nc3ccccc3n2Cc2ccc(Cl)cc2)cc1` (configuration not stated) belongs 1.15% (inactive). In the case of `Cc1noc(-c2cccn(Cc3cc(F)ccc3F)c2=O)n1`, the inhibition is 1.28% (inactive). As to `Cc1cc(Cl)cc(C)c1OCC(=O)NC1CCCc2ccccc21` (configuration not stated), the inhibition is -1.09% (inactive). With `O=S(=O)(Nc1cccc(O)c1)c1ccc2oc3ccc(S(=O)(=O)Nc4cccc(O)c4)cc3c2c1` the figure was 54.6% (active). On to `CCCCCCSc1ncnc2c1sc1nc(-c3ccccc3)c3c(c12)CC(C)(C)OC3`, for which the inhibition was -3.17% (inactive).

As for `O=C(CCCn1c(=O)c2ccccc2n(Cc2ccccc2F)c1=O)NC1CCCC1`, the inhibition is 8.78% (inactive). Take `Cc1ccc(NC(=O)CCOc2ccccc2)cc1S(=O)(=O)Nc1ccccc1Cl`: the inhibition was 30.4% (active). To `CCc1nnc(-c2cc(S(=O)(=O)Nc3ccccc3F)c[nH]2)o1` belongs -2.11% (inactive); to `O=S(=O)(c1ccc(F)c(Cl)c1)N1CCC(N2CCOCC2)CC1`, 1.61% (inactive). To `Cc1cc(=O)n(CC(=O)Nc2ccc3c(c2)OCO3)c2c1c(-c1ccccc1)nn2-c1ccccc1` belongs 25% (inactive); to `O=C(Nc1ccc(Cl)cc1F)c1cc(-c2ccccn2)n[nH]1`, 10.2% (inactive). To `Cc1cccc(CNC(=O)C2CCc3nc(N4CCOCC4)ncc3C2)c1` (configuration not stated) belongs -3.24% (inactive); to `CCOc1ccc2c(c1)c(=O)c(C(=O)c1ccccc1)cn2CC(=O)Nc1ccc(OC)cc1`, 59.7% (active).

As to `COc1ccc(NS(=O)(=O)c2cc(NC(=O)CC(=O)c3ccc([N+](=O)[O-])cc3)ccc2C)cc1`, the inhibition was 43.8% (active). To `CC(C)CC1NC(=O)C2(CCN(C(=O)Nc3ccc(Cl)c(Cl)c3)CC2)NC1=O` (configuration not stated) belongs 1.3% (inactive); to `O=S1(=O)C=C(CSCCO)c2cc(Cl)ccc21`, -1.29% (inactive); to `O=C(NCC1CCCO1)c1ccccc1N1C(=O)[C@@H]2Cc3c([nH]c4ccccc34)C(c3cccc(Cl)c3)N2C1=O` (some centres not stated), -2.66% (inactive). To `CS(=O)(=O)N1Cc2ccccc2OC2(CCCNC2)C1` (configuration not stated) belongs -0.607% (inactive).

Take `Cc1cccc(NS(=O)(=O)c2ccc3nnc(C)n3c2)c1`: the inhibition was -2.24% (inactive). With `CC(OC(=O)c1cn(-c2ccccc2)nc1-c1cccnc1)C(=O)Nc1cccc(S(=O)(=O)N(C)C)c1` (configuration not stated) the figure was -8.1% (inactive).

Take `O=C1CC(c2ccc(OCc3ccccc3)cc2)c2sccc2N1` (configuration not stated): the inhibition is 2.63% (inactive).

As for `O=C(O)C1CCCN1C1=NS(=O)(=O)c2ccccc21` (configuration not stated), the inhibition is 0.971% (inactive).

In the case of `CCN1C(=O)[C@H]2CN(CCOC)C[C@H]2C12CCN(C(=O)Nc1ccccc1)CC2`, the inhibition is 0.649% (inactive). To `c1ccc(-c2ccc(NCc3ccc4c(c3)OCO4)nn2)cc1` belongs 3.9% (inactive); to `CN(C)c1nccnc1C1CN(C(=O)c2cc(C(C)(C)C)[nH]n2)CCO1` (configuration not stated), 4.78% (inactive); to `O=C(NCC1CCCO1)c1[nH]c2ccccc2c1Sc1ccc(Cl)cc1` (configuration not stated), 0.402% (inactive). Consider `CCOc1ccc(-c2noc(-c3nn(-c4cccc(OC)c4)ccc3=O)n2)cc1`, for which the inhibition is 7.86% (inactive). As for `CN(C)c1nc(C2CCN(C(=O)c3ccccc3)CC2)cn2nccc12`, the inhibition was -1.26% (inactive).

Regarding `Cc1ccc(S(=O)(=O)N2CCC(c3nc(C(=O)N(C)C)c(C)o3)CC2)cc1C`, the inhibition is -0.0972% (inactive). With `COc1ccc(/C=C(\C(=O)N(C)C2CCCCC2)n2ccccc2=O)cc1` the figure was -1.04% (inactive); with `Cc1ccc(C2c3[nH]c4ccccc4c3C[C@H]3C(=O)N(c4ccccc4C(=O)NC4CCCCC4)C(=O)N23)cc1` (some centres not stated), -9.46% (inactive). With `Cn1c(=O)[nH]c(=O)c2c1nc(N1CCCCCC1)n2CCCSc1nc2ccccc2s1` the figure was 20.1% (inactive); with `O=C(CNC1CCCc2ccccc21)Nc1cc(S(=O)(=O)N2CCCCC2)ccc1Cl` (configuration not stated), 1.62% (inactive); with `Cn1c(=O)n(C2CCN(C(=O)Cc3ccccc3)C2)c2ncncc21` (configuration not stated), 0.307% (inactive). Regarding `CS(=O)(=O)c1ccc(-n2cc(-c3ccncn3)cn2)cc1`, the inhibition was -1.57% (inactive). To `COc1ccccc1C1CC(c2c(O)n(C)c(=O)n(C)c2=O)=Nc2ccccc2S1` (configuration not stated) belongs 2.61% (inactive). With `CC(C)CC(=O)Nc1ccc(-c2nc3ncccc3o2)cc1` the figure was 1.25% (inactive). To `O=c1ccc(S(=O)(=O)N2CCOCC2)cn1Cc1ccccc1` belongs -0.385% (inactive); to `Cc1cc(C)cc(NC(=O)c2cc(CN3CCOCC3)on2)c1`, -1.83% (inactive). For `O=C1c2ccccc2C2c3[nH]c4ccccc4c3C(c3ccc(F)cc3)CN12` (configuration not stated), the inhibition was -4.15% (inactive). Consider `COc1cccc(NS(=O)(=O)c2ccc(-c3coc(C)n3)cc2)c1`, for which the inhibition was 2.04% (inactive). With `Cc1ccc(CC(=O)Nc2nnc(C3CC(=O)N(c4ccc(C)c(C)c4)C3)s2)cc1` (configuration not stated) the figure was 15.3% (inactive). Turning to `Fc1ccccc1CSc1nnc(C2CCNCC2)o1`, the inhibition was -2.32% (inactive). Consider `COc1ccc(C(=O)Cn2nc(C)cc2C)cc1`, for which the inhibition is -2.02% (inactive). To `Nc1ccc(C(=O)OCC(=O)NC2CCCc3ccccc32)cc1[N+](=O)[O-]` (configuration not stated) belongs 31.8% (active).

On to `COc1ccc(NS(=O)(=O)c2cc(NC(=O)COc3ccccc3F)ccc2OC)cc1`, for which the inhibition was 3.65% (inactive).
